Activity calls are given as the source filed them.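 How the source made its calls, unless noted: active means mean inhibition above 46.68%, the untreated control wells mean plus 3 SD; inactive means the rest.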
Key:
[1] = molecular target: Nuclear receptor coactivator 3 (Homo sapiens) (UniProt Q9Y6Q9); test: NCOA3 GAL4-fusion reporter inhibition – cell-based, luminescence, quadruplicate, confirmation (AID 588792;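 active means mean inhibition over 43.08%, the solvent-only control mean plus 3 SD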;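 further: 0% = DMSO treated cells and 100% = gossypol at 36 µM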); settings: HEK293 GAL4-SRC3 luciferase reporter, at 3.6 µM, stronger effect = higher value
Sequence of Nuclear receptor coactivator 3 (Homo sapiens) (Q9Y6Q9 whole entry, looked up, the tested form may be a part): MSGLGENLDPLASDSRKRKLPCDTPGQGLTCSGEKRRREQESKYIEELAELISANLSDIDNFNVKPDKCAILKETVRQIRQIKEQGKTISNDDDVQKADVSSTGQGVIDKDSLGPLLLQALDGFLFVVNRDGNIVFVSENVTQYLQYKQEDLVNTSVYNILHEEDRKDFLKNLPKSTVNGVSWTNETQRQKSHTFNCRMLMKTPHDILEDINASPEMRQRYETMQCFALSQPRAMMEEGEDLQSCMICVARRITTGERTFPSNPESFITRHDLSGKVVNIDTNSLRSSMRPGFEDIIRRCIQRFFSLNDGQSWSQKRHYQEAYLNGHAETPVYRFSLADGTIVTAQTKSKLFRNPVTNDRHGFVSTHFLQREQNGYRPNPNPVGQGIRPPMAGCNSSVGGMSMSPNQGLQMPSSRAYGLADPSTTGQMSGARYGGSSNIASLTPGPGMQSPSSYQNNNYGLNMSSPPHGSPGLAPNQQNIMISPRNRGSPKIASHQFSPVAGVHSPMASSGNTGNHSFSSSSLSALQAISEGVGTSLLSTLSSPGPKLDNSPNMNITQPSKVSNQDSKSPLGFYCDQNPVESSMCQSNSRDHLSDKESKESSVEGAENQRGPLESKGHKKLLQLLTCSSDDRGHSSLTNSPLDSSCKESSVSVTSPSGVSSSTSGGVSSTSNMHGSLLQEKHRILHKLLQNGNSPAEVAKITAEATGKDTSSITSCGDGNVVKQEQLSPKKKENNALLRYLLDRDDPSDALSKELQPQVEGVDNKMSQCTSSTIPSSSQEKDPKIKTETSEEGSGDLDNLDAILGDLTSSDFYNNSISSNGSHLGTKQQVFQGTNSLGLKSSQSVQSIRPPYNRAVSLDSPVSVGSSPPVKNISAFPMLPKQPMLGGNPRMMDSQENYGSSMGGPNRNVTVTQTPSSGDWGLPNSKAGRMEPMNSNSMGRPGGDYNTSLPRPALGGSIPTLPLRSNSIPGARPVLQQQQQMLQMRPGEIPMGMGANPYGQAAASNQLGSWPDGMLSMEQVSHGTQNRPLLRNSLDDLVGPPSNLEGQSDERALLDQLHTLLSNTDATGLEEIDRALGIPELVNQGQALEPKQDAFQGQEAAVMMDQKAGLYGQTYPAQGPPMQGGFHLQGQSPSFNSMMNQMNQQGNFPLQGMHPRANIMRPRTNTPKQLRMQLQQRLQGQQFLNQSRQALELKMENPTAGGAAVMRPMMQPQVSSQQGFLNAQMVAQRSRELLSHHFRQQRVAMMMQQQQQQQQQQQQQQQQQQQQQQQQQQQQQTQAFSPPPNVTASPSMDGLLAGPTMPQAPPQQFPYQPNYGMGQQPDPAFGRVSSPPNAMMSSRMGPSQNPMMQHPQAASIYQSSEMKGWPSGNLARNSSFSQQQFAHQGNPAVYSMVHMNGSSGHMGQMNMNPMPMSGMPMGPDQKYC

[2] = tested on: transactivating tegument protein VP16 (Human herpesvirus 1), Gal4-VP16 luciferase reporter; test: repression of VP16-driven luciferase reporter – cell-based, luminescence, high throughput, counter-screen for SRC3 inhibitor project (AID 588794; in the data active means inhibition above about 30%); settings: mammalian cells, at 3.6 µM, stronger effect = higher value
[3] = molecular target: Nuclear receptor coactivator 1 (Homo sapiens) (UniProt Q15788); test: NCOA1 GAL4-fusion reporter inhibition – cell-based, luminescence, quadruplicate, confirmation (AID 588820); settings: HEK293 GAL4-SRC1 luciferase reporter, at 3.6 µM, stronger effect = higher value;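 further: 0% = DMSO wells and 100% = gossypol 36 µM treated wells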
Sequence of Nuclear receptor coactivator 1 (Homo sapiens) (Q15788 whole entry, looked up, the tested form may be a part): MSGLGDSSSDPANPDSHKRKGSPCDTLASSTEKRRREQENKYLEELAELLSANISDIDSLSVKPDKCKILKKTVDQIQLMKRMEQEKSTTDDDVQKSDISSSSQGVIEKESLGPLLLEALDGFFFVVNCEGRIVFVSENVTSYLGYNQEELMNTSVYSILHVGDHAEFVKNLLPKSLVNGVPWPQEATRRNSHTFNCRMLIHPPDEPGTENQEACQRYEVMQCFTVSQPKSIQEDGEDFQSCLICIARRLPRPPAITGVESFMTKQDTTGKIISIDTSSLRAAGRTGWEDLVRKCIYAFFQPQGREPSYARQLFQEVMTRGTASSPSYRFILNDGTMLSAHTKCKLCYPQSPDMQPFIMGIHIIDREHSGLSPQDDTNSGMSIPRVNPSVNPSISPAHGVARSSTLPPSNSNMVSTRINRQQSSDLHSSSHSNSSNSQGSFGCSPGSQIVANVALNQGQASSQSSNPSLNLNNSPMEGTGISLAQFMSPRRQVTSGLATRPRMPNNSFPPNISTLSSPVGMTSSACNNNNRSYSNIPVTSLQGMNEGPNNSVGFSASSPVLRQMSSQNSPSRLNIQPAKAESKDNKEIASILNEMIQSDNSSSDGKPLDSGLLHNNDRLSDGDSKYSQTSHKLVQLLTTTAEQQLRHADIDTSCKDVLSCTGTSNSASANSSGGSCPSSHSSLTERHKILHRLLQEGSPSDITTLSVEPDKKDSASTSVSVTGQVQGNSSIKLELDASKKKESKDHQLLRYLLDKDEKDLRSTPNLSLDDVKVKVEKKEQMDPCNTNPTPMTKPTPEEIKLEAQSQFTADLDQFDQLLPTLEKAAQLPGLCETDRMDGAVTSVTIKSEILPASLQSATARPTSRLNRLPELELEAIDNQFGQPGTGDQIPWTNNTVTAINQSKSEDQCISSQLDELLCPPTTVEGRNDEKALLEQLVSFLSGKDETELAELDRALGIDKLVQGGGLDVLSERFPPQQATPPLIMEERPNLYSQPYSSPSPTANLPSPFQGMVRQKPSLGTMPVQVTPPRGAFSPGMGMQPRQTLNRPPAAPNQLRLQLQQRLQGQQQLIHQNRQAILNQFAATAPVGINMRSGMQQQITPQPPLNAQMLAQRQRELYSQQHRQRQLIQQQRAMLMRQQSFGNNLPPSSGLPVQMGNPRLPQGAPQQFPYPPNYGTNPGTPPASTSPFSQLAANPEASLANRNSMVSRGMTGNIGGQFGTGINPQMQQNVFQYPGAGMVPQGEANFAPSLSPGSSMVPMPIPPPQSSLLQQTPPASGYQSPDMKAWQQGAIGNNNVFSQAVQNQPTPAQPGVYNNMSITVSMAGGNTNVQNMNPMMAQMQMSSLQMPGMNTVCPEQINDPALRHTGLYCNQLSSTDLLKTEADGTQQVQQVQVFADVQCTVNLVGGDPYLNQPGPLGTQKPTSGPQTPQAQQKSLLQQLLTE

[4] = repression of VP16-driven luciferase reporter – cell-based, luminescence, high throughput, counter-screen for SRC1 inhibitor project (AID 588824; in the data active means inhibition above about 25%); settings: cell-based VP16 transactivation luciferase luminescence; at 3.6 µM; stronger effect = higher value
[5] = StAR promoter reporter inhibitors, counter-screen for LRH-1 inverse agonist project, cell-based, luminescence, high throughput (AID 651611; in the data active means inhibition above about 28%); settings: StAR promoter luciferase reporter counterscreen, at 3.6 µM, stronger effect = higher value
[6] = molecular target: Nuclear receptor subfamily 5 group A member 2 (Homo sapiens) (UniProt O00482); test: NR5A2 activity suppression in reporter cells – cell-based, luminescence, confirmation (AID 651613; in the data active means inhibition above about 42%;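 further: HEK293T cells co-transfected with LRH-1 and StAR promoter luciferase reporter; 0% = vehicle wells and 100% = parental cells lacking receptor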); settings: cell-based LRH-1 luciferase reporter, inverse agonism; at 3.6 µM; stronger effect = higher value
Sequence of Nuclear receptor subfamily 5 group A member 2 (Homo sapiens) (O00482 whole entry, looked up): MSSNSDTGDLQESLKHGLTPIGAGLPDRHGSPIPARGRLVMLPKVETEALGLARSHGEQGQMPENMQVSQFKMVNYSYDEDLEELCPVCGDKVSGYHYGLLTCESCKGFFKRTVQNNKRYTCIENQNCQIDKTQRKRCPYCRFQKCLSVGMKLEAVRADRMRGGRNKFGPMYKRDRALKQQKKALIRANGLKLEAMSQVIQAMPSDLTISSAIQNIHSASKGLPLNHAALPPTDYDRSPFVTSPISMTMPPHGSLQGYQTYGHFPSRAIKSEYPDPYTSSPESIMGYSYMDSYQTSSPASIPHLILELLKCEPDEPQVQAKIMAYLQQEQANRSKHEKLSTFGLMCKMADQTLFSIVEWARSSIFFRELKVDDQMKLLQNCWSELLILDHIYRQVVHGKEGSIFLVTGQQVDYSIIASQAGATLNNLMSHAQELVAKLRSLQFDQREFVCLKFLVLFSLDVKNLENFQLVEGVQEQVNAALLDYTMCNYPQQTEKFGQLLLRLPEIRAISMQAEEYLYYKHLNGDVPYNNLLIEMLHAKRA

[7] = molecular target: Steroidogenic factor 1 (Homo sapiens) (UniProt Q13285); test: inverse agonism at SF1 nuclear receptor – cell-based, luminescence, high throughput, counter-screen for LRH-1 inverse agonist project (AID 651614; in the data active means inhibition above about 44%;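 further: cells cotransfected with StAR promoter reporter and SF1 expression vector; 0% = vehicle on cells with receptor and 100% = vehicle on cells lacking receptor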); settings: cell-based SF1 luciferase reporter, at 3.6 µM, stronger effect = higher value
Sequence of Steroidogenic factor 1 (Homo sapiens) (Q13285 whole entry, looked up, the tested form may be a part): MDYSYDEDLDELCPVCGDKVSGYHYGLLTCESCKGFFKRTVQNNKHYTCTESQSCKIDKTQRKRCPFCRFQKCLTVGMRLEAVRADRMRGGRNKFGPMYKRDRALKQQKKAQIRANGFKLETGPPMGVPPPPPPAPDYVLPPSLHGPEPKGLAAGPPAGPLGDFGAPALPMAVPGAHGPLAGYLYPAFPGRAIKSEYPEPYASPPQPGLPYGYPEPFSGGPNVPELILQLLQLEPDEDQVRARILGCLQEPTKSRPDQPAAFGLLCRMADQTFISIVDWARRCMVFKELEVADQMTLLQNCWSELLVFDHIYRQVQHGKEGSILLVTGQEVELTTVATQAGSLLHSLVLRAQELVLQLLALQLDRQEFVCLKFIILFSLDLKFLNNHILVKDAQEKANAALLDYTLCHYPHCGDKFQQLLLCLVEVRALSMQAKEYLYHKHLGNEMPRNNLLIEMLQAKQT

[8] = compounds suppressing VP16-driven luciferase signal – cell-based, luminescence, high throughput, counter-screen for LRH-1 inverse agonist project (AID 651615; in the data active means inhibition above about 33%); settings: Gal4-VP16 luciferase reporter cells, at 3.6 µM, stronger effect = higher value

Measured: inhibition

Cc1ccccc1CN1CC2=C(CCN(Cc3ccccc3)C2=O)N2CCN=C12
active: [1] 47.9% | [2] 70.7% | [3] 53.7% | [4] 66.9% | [5] 76.9% | [6] 96.3% | [7] 88.7% | [8] 77.8%

CCC(C)N(CC(=O)Nc1cccc(C)c1C)C(=O)CCl (stereo not drawn)
active: [1] 80% | [2] 67% | [3] 52% | [4] 71% | [5] 69.2% | [6] 84.8% | [7] 78.8% | [8] 77.9%

CC(=NNC(=S)Nc1ccccc1)c1ccccn1
active: [2] 70.5% | [4] 67.8% | [5] 78.3% | [6] 101% | [7] 90% | [8] 85.6%
inactive: [1] 41% | [3] -15.4%

CCC[N+]1(CC#CCC(c2ccccc2)c2ccccc2)CCCCC1
inactive: [1] 28.8% | [3] 21.4% | [5] 24.2%
active: [2] 40.3% | [4] 53.2% | [6] 104% | [7] 67.9% | [8] 73.6%

NCCCNc1nc(N)c([N+](=O)[O-])c(NC2CCCCC2)n1
active: [1] 62.2% | [2] 42.4% | [4] 27.1% | [5] 84.7% | [6] 98.5% | [7] 82.5% | [8] 88.1%
inactive: [3] 7.71%

CCOc1ccc(-n2c(-c3ccc(OC)cc3)c[n+]3c2CCCCC3)cc1
active: [1] 46.6% | [2] 67.5% | [4] 63.9% | [5] 52.9% | [6] 109% | [7] 83.9% | [8] 90.3%
inactive: [3] 36.2%

CC(C)(O)C#Cc1ccc([C@@H]2C[C@H]3CN(c4ccccc4)C(=O)[C@]34CCCN24)s1
inactive: [1] 42.9% | [3] 45.8% | [7] 28.3%
active: [2] 41.9% | [4] 42.1% | [5] 61.3% | [6] 82% | [8] 88.8%

Cc1cccc(NC(=O)c2cc(Cl)ccc2[N+](=O)[O-])c1
inactive: [1] 42.4% | [2] 27% | [3] 17.7%
active: [4] 51.4% | [5] 44.3% | [6] 51% | [7] 58.4% | [8] 33.2%

Cc1ccc(S(=O)(=O)N(C)C)cc1NC(=O)c1cncc(Br)c1
inactive: [1] 22.1% | [2] 5.79% | [3] 8.59% | [4] 0.1% | [8] 19.7%
active: [5] 44.1% | [6] 43% | [7] 47.6%

CC1CN(S(=O)(=O)c2ccc(C(=O)NCCCn3ccnc3)cc2)CC(C)O1 (stereo not drawn)
active: [1] 87.8% | [2] 47.5% | [3] 67.9% | [4] 30.4% | [5] 87.1% | [6] 99.2% | [7] 95.5% | [8] 81.1%

CC(=O)c1c(C)[nH]c(C(=O)OCC(=O)Nc2cccc(S(=O)(=O)N3CCCC3)c2)c1C
active: [2] 43.6% | [4] 38.3% | [6] 49.3% | [7] 48.9% | [8] 51.7%
inactive: [1] 20.7% | [3] 5.87% | [5] 26.2%

CCc1ccc(/C=C/c2c[nH]c3ccccc23)[n+](CC)c1
active: [2] 43.6% | [4] 58% | [5] 39.4% | [6] 87.6% | [7] 74% | [8] 75.8%
inactive: [1] 29.8% | [3] 24.4%

OCCCNc1cc(-c2ccnc(Nc3cccc(Cl)c3)n2)ccn1
active: [1] 95.9% | [2] 97.1% | [3] 84.5% | [4] 96.3% | [5] 89.9% | [6] 108% | [7] 96.5% | [8] 97.9%

OCC1OC(n2cnc3c(NCc4ccco4)ncnc32)C(O)C1O (stereo not drawn)
inactive: [3] 33.5%
active: [1] 71.1% | [2] 53.4% | [4] 48.7% | [5] 65.1% | [6] 60.3% | [7] 85.7% | [8] 67.7%

CCN(CC)c1ccc(C(NC(=O)C(C)C)c2ccc3cccnc3c2O)cc1 (stereo not drawn)
active: [1] 55.9% | [2] 56% | [3] 78.3% | [4] 66.5% | [5] 86.3% | [6] 103% | [7] 90% | [8] 84.9%

Cc1nn(C(C)(C)C)c(C)c1/C=N/OC(=O)Nc1ccc(Cl)cc1
active: [1] 94% | [2] 91.8% | [3] 87.3% | [4] 87.8% | [5] 92.3% | [6] 95.5% | [7] 93.6% | [8] 88.7%

From PubChem BioAssay
